Results: PubChem BioAssay AID1159580 (chemical genetic matrix, 2015)
Values joined by “and” are separate entries in the source; they are usually repeats but may differ in a detail not shown here. Identical values can stand only once. The campaign covered roughly 5,500 compounds. About 2,000 (36%) were called active. Not shown: some 18% with an inconclusive outcome. No stated cut-off is given here; in the data, active means normalized growth mostly below about 0.91 (no sharp cut-off); inconclusive means no clear call, values can overlap the other calls; inactive means mostly above about 0.92. The list shows a part of the results.

Assay: chemical genetic growth profiling, strain panel (AID 1159580);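 further: tested at 20 µM; growth read once vehicle control cultures reached saturation at 30 °C; 1 = growth at the plate median or of vehicle wells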
Conditions: S. cerevisiae deletion strains, growth OD

Measured: normalized growth

CC[C@@H]1[C@@H](O)N2C3C[C@H]1C1C(O)[C@]4(C[C@@H]12)c1ccccc1N(C)[C@@H]34 (some centres not stated)
inactive: locus YAL013W, strain DEP1, stronger effect = lower value 0.992 | locus YAL021C, strain ccr4, stronger effect = lower value 1.01 | locus YAL026C, strain drs2, stronger effect = lower value 1.04 | locus YAL030W, strain snc1, stronger effect = lower value 1.05 | locus YBL061C, strain skt5, stronger effect = lower value 1.04 | locus YBR009C, strain hhf1, stronger effect = lower value 1.02 | locus YBR021W, strain FUR4, stronger effect = lower value 0.989 | locus YBR023C, strain chs3, stronger effect = lower value 1.05 | locus YBR171W, strain sec66, stronger effect = lower value 1.07 | locus YBR229C, strain ROT2, stronger effect = lower value 0.991 | locus YBR231C, strain swc5, stronger effect = lower value 0.999 | locus YBR279W, strain paf1, stronger effect = lower value 1.04 | locus YCL011C, strain gbp2, stronger effect = lower value 1.02 | locus YCL016C, strain dcc1, stronger effect = lower value 1.02 | locus YCL029C, strain bik1, stronger effect = lower value 0.956 | locus YCL061C, strain MRC1, stronger effect = lower value 1.04 | locus YCL069W, strain vba3, stronger effect = lower value 1.04 | locus YCR088W, strain abp1, stronger effect = lower value 1.04 | locus YDL005C, strain med2, stronger effect = lower value 1.05 | locus YDL035C, strain GPR1, stronger effect = lower value 1.01 | locus YDL040C, strain nat1, stronger effect = lower value 1.03 | locus YDL074C, strain BRE1, stronger effect = lower value 0.972 | locus YDL101C, strain DUN1, stronger effect = lower value 0.984 | locus YDL134C, strain PPH21, stronger effect = lower value 0.986 | locus YDL185W, strain tfp1, stronger effect = lower value 0.963 | locus YDL192W, strain arf1, stronger effect = lower value 0.984 | locus YDR001C, strain nth1, stronger effect = lower value 1.02 | locus YDR069C, strain doa4, stronger effect = lower value 1.04 | locus YDR101C, strain arx1, stronger effect = lower value 0.981 | locus YDR137W, strain rgp1, stronger effect = lower value 1.04 | locus YDR150W, strain NUM1, stronger effect = lower value 1 | locus YDR159W, strain sac3, stronger effect = lower value 0.974 | locus YDR162C, strain NBP2, stronger effect = lower value 0.998 | locus YDR195W, strain ref2 1.03 | locus YDR297W, strain sur2, stronger effect = lower value 1.03 | locus YDR318W, strain mcm21, stronger effect = lower value 0.972 | locus YDR334W, strain swr1, stronger effect = lower value 1.03 | locus YDR335W, strain msn5, stronger effect = lower value 1.03 | locus YDR388W, stronger effect = lower value 0.978 | locus YDR392W, strain spt3, stronger effect = lower value 0.93 | locus YDR502C, strain sam2, stronger effect = lower value 1 | locus YEL003W, strain gim4, stronger effect = lower value 1.03 | locus YEL037C, strain rad23, stronger effect = lower value 1.02 | locus YEL061C, strain CIN8 (second series), stronger effect = lower value 1.04 | locus YEL061C, strain CIN8, stronger effect = lower value 0.995 | locus YER015W, strain faa2, stronger effect = lower value 1.02 | locus YER016W, strain bim1, stronger effect = lower value 1.01 | locus YER110C, stronger effect = lower value 0.977 | locus YER111C, strain swi4, stronger effect = lower value 1.06 | locus YER155C, strain BEM2 (second series), stronger effect = lower value 0.983 | locus YER155C, strain BEM2, stronger effect = lower value 0.991 | locus YER167W, strain BCK2, stronger effect = lower value 0.989 | locus YFR010W, strain ubp6, stronger effect = lower value 1.02 | locus YGL078C, strain dbp3, stronger effect = lower value 0.978 | locus YGL086W, strain mad1, stronger effect = lower value 0.992 | locus YGL167C, strain pmr1, stronger effect = lower value 1.03 | locus YGL173C, strain kem1, stronger effect = lower value 1.02 | locus YGL227W, strain vid30, stronger effect = lower value 1.05 | locus YGL240W, strain doc1, stronger effect = lower value 0.979 | locus YGL248W, strain PDE1, stronger effect = lower value 0.991 | locus YGL253W, strain hxk2, stronger effect = lower value 1.04 | locus YGR078C, strain PAC10, stronger effect = lower value 0.984 | locus YGR135W, strain pre9, stronger effect = lower value 0.96 | locus YGR229C, strain SMI1, stronger effect = lower value 1 | locus YGR252W, strain gcn5, stronger effect = lower value 1 | locus YHR013C, strain ard1, stronger effect = lower value 1.03 | locus YHR027C, strain rpn1, stronger effect = lower value 1.02 | locus YHR030C, strain SLT2, stronger effect = lower value 0.993 and 0.984 | locus YHR079C, strain IRE1 (second series), stronger effect = lower value 0.965 | locus YHR079C, strain IRE1, stronger effect = lower value 0.981 | locus YHR094C, strain hxt1, stronger effect = lower value 0.983 | locus YHR129C, strain ARP1, stronger effect = lower value 0.982 | locus YHR142W, strain chs7, stronger effect = lower value 1.1 | locus YHR200W, strain rpn10, stronger effect = lower value 0.981 | locus YIL066C, strain RNR3, stronger effect = lower value 0.993 | locus YIL073C, strain SPO22, stronger effect = lower value 0.997 | locus YIL125W, strain kgd1, stronger effect = lower value 0.981 | locus YIR030C, strain dcg1, stronger effect = lower value 0.984 | locus YJL092W, strain hpr5, stronger effect = lower value 1.04 | locus YJL095W, strain BCK1 (second series), stronger effect = lower value 1.01 | locus YJL095W, strain BCK1, stronger effect = lower value 0.966 and 1.01 | locus YJL115W, strain asf1, stronger effect = lower value 1.07 | locus YJL129C, strain trk1, stronger effect = lower value 1.06 | locus YJL134W, strain LCB3, stronger effect = lower value 0.993 | locus YJL154C, strain vps35, stronger effect = lower value 1.03 | locus YJL164C, strain tpk1, stronger effect = lower value 1.04 | locus YJL166W, strain qcr8, stronger effect = lower value 1.04 | locus YJL168C, strain set2, stronger effect = lower value 0.97 | locus YJL187C, strain SWE1 (second series), stronger effect = lower value 0.979 | locus YJL187C, strain SWE1, stronger effect = lower value 1.02 | locus YJR043C, strain POL32, stronger effect = lower value 0.973 | locus YJR066W, strain TOR1, stronger effect = lower value 0.926
